Measurements: PubChem BioAssay (NCATS)
Inconclusive results are not listed. The source made the active and inactive calls. Calls follow the shape of the dose curve; as a rule, active = well fitted curve in the direction sought with a large enough effect; inconclusive = small, poorly fitted or top-dose-only effect, or another doubt; inactive = no such curve, though single readings can be large; an effect the other way counts as inactive or inconclusive.

What was measured:
[1] = Cellular Toxicity (caspase-3) Mesangial (AID 660); details: mesangial cells, normalized: DMSO 0%, 100 µM tamoxifen 100%; at 91.7 µM (top of the series);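 also: combined caspase 3 and 7 activity read by Caspase-Glo luminescence; cells exposed to compound for 16 h before the caspase read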
Outline: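 Human renal glomerular mesangial cells, 1000/well, 5 h at 37 C before 16 h compound treatment. Caspase-Glo 3/7 luminescence after 20 min; normalized to DMSO and 100 uM tamoxifen, AC50 from Hill fit.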

[2] = Cellular Toxicity (caspase-3) SK-N-SH (AID 661);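 also: 0% = DMSO basal and 100% = 10 µM staurosporine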
Outline: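 Human SK-N-SH neuroblastoma cells, 1500/well, were exposed to compounds for 16 hours at 37 °C. Caspase-Glo 3/7 luminescence was normalized to DMSO (basal) and 10 uM staurosporine (100%), and AC50 came from a Hill fit.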

[3] = Cellular Toxicity (caspase-3) H-4-II-E (AID 663); details: H-4-II-E rat hepatoma, scaled: DMSO 0%, 100 µM tamoxifen 100%; at 92.2 µM (top of the series);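 also: cells exposed to compound for 16 hr before readout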
Outline: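 Apoptosis induction is scored as increased luminescence from caspase 3/7 substrate cleavage in rat hepatoma H-4-II-E cells exposed to compound for 16 hr. Activity is scaled between DMSO and 100 uM tamoxifen.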

[4] = Cellular Toxicity (caspase-3) Hek293 (AID 664); details: HEK293 caspase-3 activation, DMSO = 0%, 100 µM tamoxifen = 100%; at 92.2 µM (top of the series);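 also: cells exposed to compound for 16 h at 37 °C before readout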
Outline: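 HEK293 cells in complete medium treated 16 h at 37 °C, then Caspase-Glo 3/7 luminescence read after 20 min at room temperature. Normalized to DMSO and 100 uM tamoxifen; AC50 from Hill fit of concentration-response.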

[5] = Cellular Toxicity (caspase-3) N2a (AID 665);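 also: compound exposure lasted 16 h at 37 °C before readout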
Outline: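 Mouse N2a neuroblastoma cells, 1500 per well, treated 16 h at 37 °C in complete medium; caspase-3/7 activity by Caspase-Glo luminescence after 1 h. Normalized to DMSO and 10 uM staurosporine; AC50 from Hill fits.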

[6] = Cellular Toxicity (caspase-3) NIH 3T3 (AID 666);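 also: caspase signal read after 16 h compound exposure; 0% = DMSO basal and 100% = 100 µM tamoxifen stimulation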
Outline: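 Mouse NIH 3T3 fibroblasts (1000/well) treated 16 h at 37 C; caspase-3/7 activity measured by Caspase-Glo 3/7 luminescence after 20 min. Normalized to DMSO and 100 uM tamoxifen; AC50 from Hill fits.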

[7] = Cellular Toxicity (caspase-3) Renal Proximal Tubule (AID 667); details: Potency: caspase-3 activation;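 also: cells exposed to compound for 16 hours at 37 °C before detection; 0% = DMSO basal and 100% = 10 µM staurosporine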
Outline: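 Freshly isolated primary rat kidney proximal tubule cells, 1000/well, treated 16 hr at 37 °C, then Caspase-Glo 3/7 luminescence after 1 hr. Normalized to DMSO and 10 uM staurosporine; AC50 from Hill fit.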

[8] = biological target: Cytochrome P450 3A4 (Homo sapiens) (UniProt P08684); assay: qHTS Assay for Inhibitors and Substrates of Cytochrome P450 3A4 (AID 884); also: nearly all actives have a fitted effect of over 50% in size; also: potency is read from the fitted curve at half-maximal effect
Outline: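 20 nM human CYP3A4 with 25 uM Luciferin-PPXE (at KM) in 200 mM KPO4, preincubated 10 min with compound; NADPH regeneration started a 60 min RT reaction. Luciferin detected by luminescence, normalized to 57 uM ketoconazole as full inhibition.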

[9] = Cell Viability - LYMP2-001 (AID 921);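 also: 0% = DMSO only and full inhibition = tetraoctylammonium bromide control wells; nearly all actives have a fitted effect of over 70% in size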
Outline: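 Human lymphoblastoid LYMP2-001 cells, 2500 per well, in complete medium, treated 24 h at 37 C. Viability from cellular ATP by CellTiter-Glo luminescence; AC50 from Hill-equation fits of qHTS concentration-response.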

[10] = MultiTox-Fluor Cytotoxicity Assay - LYMP1-001 - Dead Cells (AID 946)
Outline: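 Seed 2500 LYMP1-001 cells/well, incubate 5 hr at 37 C; add compound, 16 hr at 37 C; add MultiTox-Fluor reagent, 60 min RT; read dead-cell fluorescence Ex/Em=485/520. Normalize to DMSO and 15 uM tetraoctylammonium bromide.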

[11] = MultiTox-Fluor Cytotoxicity Assay - LYMP1-001 - Live Cells (AID 947);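 also: 0% = DMSO only and full inhibition = tetraoctylammonium bromide control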
[12] = Cell Viability - LYMP1-002 - Assay at 16 hr (AID 948);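 also: 0% = DMSO alone and full effect = 92 µM tetraoctylammonium bromide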
Outline: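 LYMP1-002 human lymphoblastoid cells, 2500/well, were treated with compounds for 16 hr at 37 C in complete medium. Viability was read as intracellular ATP by CellTiter-Glo luminescence, and AC50 was derived from a Hill fit to concentration-response data.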

[13] = MultiTox-Fluor Cytotoxicity Assay - LYMP1-002 - Live Cells (AID 955); also: % is scaled to controls: 0 for no effect and ±100 for the full control effect
Outline: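 Human lymphoblastoid LYMP1-002 cells, 2500/well, treated 16 h at 37 C in complete medium. Live-cell protease activity via GF-AFC fluorescence (Ex/Em 405/510) after 60 min reagent incubation; AC50 from Hill fits.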

[14] = MultiTox-Fluor Cytotoxicity Assay - LYMP1-002 - Dead Cells (AID 960); also: nearly all actives have a fitted effect of over 60% in size
Outline: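 Human lymphoblastoid LYMP1-002 cells, 2500/well, treated 16 h at 37 C; dead-cell protease cleavage of bis-AAF-R110 read by fluorescence (485/520); normalized to DMSO and 15 uM tetraoctylammonium bromide; AC50 from Hill fit.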

[15] = MultiTox-Fluor Cytotoxicity Assay - LYMP1-003 - Dead Cells (AID 961); also: nearly all actives have a fitted effect of over 70% in size
Outline: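 LYMP1-003 lymphoblastoid, 2500 cells/well, 5 hr settle then 16 hr cpd at 37 C; MultiTox-Fluor reagent 60 min RT; Ex/Em 485/520 dead-cell signal; norm. DMSO = 0%, 15 uM tetraoctylammonium bromide = 100%; Hill AC50.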

[16] = MultiTox-Fluor Cytotoxicity Assay - LYMP1-003 - Live Cells (AID 962);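 also: 0% = DMSO only and full loss = 92 µM tetraoctylammonium bromide; cytotoxic hits lower the live-cell protease signal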
Outline: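 LYMP1-003 lymphoblastoid cells, 2500/well in complete medium, treated 16 h at 37 C; live-cell protease cleavage of GF-AFC read by fluorescence (Ex/Em 405/510) after 60 min reagent; AC50 from Hill fits of concentration-response.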

[17] = Cell Viability - LYMP1-003 - Assay at 24 hr (AID 963);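 also: plate controls were DMSO only for no effect and tetraoctylammonium bromide positive control for full effect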
Outline: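 Human lymphoblastoid LYMP1-003 cells, 2500/well, treated 24 h at 37 C in complete medium. Viability read as intracellular ATP by CellTiter-Glo luminescence after 30 min at room temperature; AC50 from Hill-equation fits of qHTS concentration-response.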

[18] = Cell Viability - LYMP1-003 - Assay at 40 hr (AID 964); also: % is scaled to controls: 0 for no effect and ±100 for the full control effect; nearly all actives have a fitted effect of over 60% in size
Outline: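 LYMP1-003 human lymphoblastoid cells, 2500/well, preincubated 5 h at 37 C, then treated with compound for 40 h at 37 C. Intracellular ATP read by CellTiter-Glo luminescence after 30 min at room temperature; AC50 from Hill-equation fits.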

[19] = Cell Viability - LYMP2-003 (AID 965);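 also: cells exposed to compounds for 24 h before reading; 0% = DMSO only and full effect = 92 µM tetraoctylammonium bromide; nearly all actives have a fitted effect of over 50% in size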
Outline: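 Human lymphoblastoid LYMP2-003 cells, 2500/well, exposed to compounds for 24 h at 37 C in complete medium. Viability read as intracellular ATP by CellTiter-Glo luminescence; AC50 from Hill-equation fits of qHTS concentration-response data.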

[20] = biological target: Cytochrome P450 3A4 (Homo sapiens) (UniProt P08684); assay: qHTS Assay for Activators of Cytochrome P450 3A4 (AID 885); also: nearly all actives have a fitted effect of over 65% in size
Outline: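 Steps: enzyme/substrate mix dispensed; compound added, 10 min RT; NADPH regeneration solution added, 60 min RT; luciferin detection buffer stops reaction; 20 min later luminescence measured.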

Chain of Cytochrome P450 3A4 (Homo sapiens) (P08684 whole entry, looked up): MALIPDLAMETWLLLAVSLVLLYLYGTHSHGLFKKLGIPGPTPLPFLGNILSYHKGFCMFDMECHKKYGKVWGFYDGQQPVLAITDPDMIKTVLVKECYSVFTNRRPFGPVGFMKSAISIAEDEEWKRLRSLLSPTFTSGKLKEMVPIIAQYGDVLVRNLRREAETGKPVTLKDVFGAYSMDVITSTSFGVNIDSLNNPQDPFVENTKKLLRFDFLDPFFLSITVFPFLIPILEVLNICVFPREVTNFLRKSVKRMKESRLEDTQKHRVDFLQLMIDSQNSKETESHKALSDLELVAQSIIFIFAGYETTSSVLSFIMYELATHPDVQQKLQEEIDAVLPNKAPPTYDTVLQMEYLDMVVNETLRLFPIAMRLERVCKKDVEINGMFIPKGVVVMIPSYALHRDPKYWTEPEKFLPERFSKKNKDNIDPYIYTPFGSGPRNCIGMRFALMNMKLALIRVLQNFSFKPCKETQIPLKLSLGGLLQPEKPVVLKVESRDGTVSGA

N#CC1(O)CCCCC1
inactive: caspase-3 activation [1] 0.158% | outcome [2] | caspase-3 activation [3] -0.143% | caspase-3 activation [4] 1.67% | outcome [5] | outcome [6] | Potency [7] | Potency [8] | Potency [9] | outcome [10] | outcome [11] | outcome [12] | outcome [13] | outcome [14] | Potency [15] | Potency [16] | Potency [17] | Potency [18] | Potency [19]

Cc1cc(C)cc([N+](=O)[O-])c1
inactive: caspase-3 activation [1] -0.822% | outcome [2] | caspase-3 activation [3] 0.227% | caspase-3 activation [4] 0.15% | outcome [5] | outcome [6] | Potency [7] | Potency [8] | Potency [9] | outcome [10] | outcome [11] | outcome [12] | outcome [13] | outcome [14] | Potency [15] | Potency [16] | Potency [17] | Potency [18] | Potency [19]

Cc1cccc2ccccc12
inactive: caspase-3 activation [1] 0.763% | outcome [2] | caspase-3 activation [3] 0.93% | caspase-3 activation [4] 0.828% | outcome [5] | outcome [6] | Potency [7] | Potency [8] | Potency [9] | outcome [10] | outcome [11] | outcome [12] | outcome [13] | outcome [14] | Potency [15] | Potency [16] | Potency [17] | Potency [18] | Potency [19]

CCCC=O
inactive: caspase-3 activation [1] -0.494% | outcome [2] | caspase-3 activation [3] -1.37% | caspase-3 activation [4] -2.73% | outcome [5] | outcome [6] | Potency [7] | Potency [8] | Potency [9] | outcome [10] | outcome [11] | outcome [12] | outcome [13] | outcome [14] | Potency [15] | Potency [16] | Potency [17] | Potency [18] | Potency [19]

Cc1cccc(C)c1O
inactive: caspase-3 activation [1] -0.0557% | outcome [2] | caspase-3 activation [3] -0.375% | caspase-3 activation [4] -3.44% | outcome [5] | outcome [6] | Potency [7] | Potency [8] | Potency [9] | outcome [10] | outcome [11] | outcome [12] | outcome [13] | outcome [14] | Potency [15] | Potency [16] | Potency [17] | Potency [18] | Potency [19]

CCCCC(CC)C(=O)O (stereo not drawn)
inactive: caspase-3 activation [1] 0.178% | outcome [2] | caspase-3 activation [3] -0.144% | caspase-3 activation [4] 2.49% | outcome [5] | outcome [6] | Potency [7] | Potency [8] | Potency [9] | outcome [10] | outcome [11] | outcome [12] | outcome [13] | outcome [14] | Potency [15] | Potency [16] | Potency [17] | Potency [18] | Potency [19]

COC(=O)CCC(=O)OC
inactive: caspase-3 activation [1] -0.284% | outcome [2] | caspase-3 activation [3] 0.845% | caspase-3 activation [4] -0.32% | outcome [5] | outcome [6] | Potency [7] | Potency [8] | Potency [9] | outcome [10] | outcome [11] | outcome [12] | outcome [13] | outcome [14] | Potency [15] | Potency [16] | Potency [17] | Potency [18] | Potency [19]

O=Cc1cccc(Br)c1
inactive: caspase-3 activation [1] 1.82% | outcome [2] | caspase-3 activation [3] 2.2% | caspase-3 activation [4] 4.91% | outcome [5] | outcome [6] | Potency [7] | Potency [8] | Potency [9] | outcome [10] | outcome [11] | outcome [12] | outcome [13] | outcome [14] | Potency [15] | Potency [16] | Potency [17] | Potency [18] | Potency [19]

CC(=O)Nc1cccc(N)c1
inactive: caspase-3 activation [1] 0.0656% | outcome [2] | caspase-3 activation [3] 0.403% | caspase-3 activation [4] 0.134% | outcome [5] | outcome [6] | Potency [7] | Potency [8] | Potency [9] | outcome [10] | outcome [11] | outcome [12] | outcome [13] | outcome [14] | Potency [15] | Potency [16] | Potency [17] | Potency [18] | Potency [19]

O=C1NC(=O)c2cc([N+](=O)[O-])ccc21
active: Potency [8] 15.8 µM
inactive: caspase-3 activation [1] -0.781% | outcome [2] | caspase-3 activation [3] -0.832% | caspase-3 activation [4] -0.133% | outcome [5] | outcome [6] | Potency [7] | outcome [20] | outcome [10] | outcome [11] | outcome [12] | outcome [13] | outcome [14] | Potency [15] | Potency [16] | Potency [17] | Potency [18] | Potency [19]

CC(=O)Nc1ccc(C)cc1
inactive: caspase-3 activation [1] 0.522% | outcome [2] | caspase-3 activation [3] 0.606% | caspase-3 activation [4] 0.349% | outcome [5] | outcome [6] | Potency [7] | Potency [8] | Potency [9] | outcome [10] | outcome [11] | outcome [12] | outcome [13] | outcome [14] | Potency [15] | Potency [16] | Potency [17] | Potency [18] | Potency [19]

Clc1cc(Cl)cc(Cl)c1
inactive: caspase-3 activation [1] -0.669% | outcome [2] | caspase-3 activation [3] 0.838% | caspase-3 activation [4] 0.505% | outcome [5] | outcome [6] | Potency [7] | Potency [8] | Potency [9] | outcome [10] | outcome [11] | outcome [12] | outcome [13] | outcome [14] | Potency [15] | Potency [17] | Potency [19]

Oc1c(Cl)ccc(Cl)c1Cl
inactive: caspase-3 activation [1] 0.532% | outcome [2] | caspase-3 activation [3] 0.28% | caspase-3 activation [4] 4.28% | outcome [5] | outcome [6] | Potency [7] | Potency [8] | Potency [9] | outcome [10] | outcome [11] | outcome [12] | outcome [13] | outcome [14] | Potency [15] | Potency [16] | Potency [17] | Potency [18] | Potency [19]

O=C(Cl)c1ccccc1[N+](=O)[O-]
inactive: caspase-3 activation [1] -1.02% | outcome [2] | caspase-3 activation [3] 1.33% | caspase-3 activation [4] 1.55% | outcome [5] | outcome [6] | Potency [7] | Potency [8] | Potency [9] | outcome [10] | outcome [11] | outcome [12] | outcome [13] | outcome [14] | Potency [15] | Potency [16] | Potency [17] | Potency [19]
